According to PubChem BioAssay AID1671190 (National Center for Advancing Translational Sciences (NCATS), 2021):
Screen size: about 580,000 compounds; about 6,100 (1.1%) were called active. Not shown: some 15% with an inconclusive outcome. The sample holds actives, similar compounds and a random draw of the others, so the mix is not that of the screen. Calls come from the whole dose curve; as a rule, active = well fitted inhibition curve with a large enough effect; inconclusive = small, poorly fitted or top-dose-only effect, or another doubt; inactive = no such curve, though single readings can be large or run the other way.

target: Polyunsaturated fatty acid lipoxygenase ALOX12 (Homo sapiens) (UniProt P18054); assay: Primary qHTS assay for inhibitors of human arachidonate 12S-lipoxygenase (ALOX12): Round 2; settings: purified 12hLO, xylenol orange hydroperoxide absorbance; series mostly up to 108 µM; activity change, negative = inhibition: at the top concentration
Text: Assay Provider: Theodore R. Holman Ph.D. University of California, Santa Cruz, California Human lipoxygenase 12hLO is a member of the closely related lipoxygenase family of enzymes which catalyze the site-specific oxidation of arachidonic acid to various hormone precursor molecules and as such is a candidate for drug development in a variety of disease areas, such as cancer and inflammation. Inhibition of 12hLO activity was screened by utilizing arachidonic acid as a substrate. The extent of hydroperoxide product formation was measured by a secondary chromogenic reaction in which xylenol orange (XO, Sigma-Aldrich, cat. number 39,818-7) reacts with the ferric ions produced from the reaction between the hydroperoxide and ferrous ions. The Fe (III)-XO complex is characterized with red-shifted absorbance at 560 nm. A purified preparation of human 12hLO was supplied by Dr. Holman laboratory, University of California, Santa Cruz.
PROTOCOL TABLE SEQUENCE No. (e.g., 1, 2, 3, etc.); […] (e.g., Cells, Incubation, Reagent, etc.); VALUE; DESCRIPTION 1; Enzyme; 3 uL; 150 nM 12hLO enzyme solution dispensed in 1536-well Greiner black, clear bottom plates. 2; Compound; 23 nL; compounds and controls were added. 3; Incubate; 15 min; room temperature. 4; Substrate; 1 uL; 40 uM arachidonic acid (final concentration). 5; Incubate; 30 min; room temperature. 6; Reagent; 4 uL; Fe-XO solution was added to each well. 7; Incubation; 30 min; room temperature 8; Detector; absorbance; Read 1 at 405 nm absorbance using ViewLux (Perkin-Elmer) CCD imager. 9; Detector; absorbance; Read 2 at 573 nm absorbance using ViewLux (Perkin-Elmer) CCD imager. NOTES (numbers refer to sequence above) 1; 150 nM 12hLO (final concentration) in buffer solution (25 mM Hepes, 0.01% Triton X-100, pH 7.0) was dispensed in columns 1, 2, 5-48. Column 1 is neutral (100% activity). Buffer only was dispensed in columns 3 and 4 as no enzyme negative controls. The plates were covered with metal lids with gas-exchange holes. 2; Compounds were pin transferred via a Kalypsys Pin Tool (Wako USA) in column 5-48. Control compound was transferred in column 2, titration of nordihydroguaiaretic acid (NDGA, Sigma-Aldrich, N5023) with top concentration of 20 mM in DMSO then 1:3 dilution in duplicate. Dilution factor of 23 nL into 4 uL final assay volume. 3; Covered assay plates were incubated for 15 min at room temperature. 4; Substrate was added to start the reaction; 40 uM arachidonic acid (Sigma-Aldrich, St. Louis, MO) was dispensed throughout the plate. 6; Chromogenic detection reagent solution (divalent iron/xylenol orange, Fe-XO) was added to each well: 200 uM xylenol orange, 300 uM ferrous ammonium sulfate prepared freshly in 50 mM sulfuric acid. 8, 9; Two absorbance readouts were obtained at 405 nm and at 573 nm using a ViewLux high-throughput CCD plate imager (Perkin-Elmer). The 573 to 405 (Read 2 / Read 1) absorbance ratio was used to compute reaction progress.
% is set by controls: 0 for no effect and ±100 for the full control effect; potency is the fitted concentration of half-maximal effect.

Polyunsaturated fatty acid lipoxygenase ALOX12 (Homo sapiens), sequence (P18054 whole entry, looked up): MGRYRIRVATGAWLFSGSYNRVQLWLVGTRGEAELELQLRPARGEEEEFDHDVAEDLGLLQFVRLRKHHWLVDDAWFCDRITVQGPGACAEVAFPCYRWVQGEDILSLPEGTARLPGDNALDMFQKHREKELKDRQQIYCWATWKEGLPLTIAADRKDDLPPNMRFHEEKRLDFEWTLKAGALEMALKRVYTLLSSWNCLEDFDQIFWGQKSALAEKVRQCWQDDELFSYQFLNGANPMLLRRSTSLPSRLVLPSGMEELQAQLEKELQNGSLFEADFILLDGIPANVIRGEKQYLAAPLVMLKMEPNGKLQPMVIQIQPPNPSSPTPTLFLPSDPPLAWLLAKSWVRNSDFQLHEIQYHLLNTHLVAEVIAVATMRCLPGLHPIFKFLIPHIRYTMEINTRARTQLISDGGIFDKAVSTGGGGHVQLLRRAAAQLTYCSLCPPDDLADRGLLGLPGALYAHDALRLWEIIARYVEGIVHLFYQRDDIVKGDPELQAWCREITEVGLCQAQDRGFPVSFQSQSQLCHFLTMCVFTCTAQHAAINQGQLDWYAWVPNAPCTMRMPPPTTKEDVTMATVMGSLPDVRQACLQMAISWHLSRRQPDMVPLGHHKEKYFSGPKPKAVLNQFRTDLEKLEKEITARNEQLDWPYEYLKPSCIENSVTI

Structure (SMILES)	Potency	activity change, negative = inhibition
c1ccc2sc(N3CCNCC3)nc2c1		-11.3% (inactive)
ClCc1cccnc1	11.2 µM (active)	
COC(=O)C1=C(c2ccc3ccccc3c2)C[C@@H]2CC[C@H]1N2C(=O)NCCO		6.64% (inactive)
COc1ccc(CC(=O)N2C[C@@H]3CC[C@H](C2)N(CC2CCC2)C3)c(OC)c1		4.55% (inactive)
COc1ccc(N2C(=O)/C(=C/c3ccco3)C(=O)NC2=S)cc1	8.91 µM (active)	
C[S+](=O)([O-])N1CCC2(CC1)CC(c1cccnc1)=NO2		5.92% [at 6.33 µM] (inactive)
OC(CNC1CCCCC1)c1ccccc1 (stereo not given)		2.31% (inactive)
CCOC(=O)c1c(C)n(Cc2ccccc2Cl)c2ccc(O)cc12	20 µM (active)	
O=c1oc2ccccc2c(O)c1C(c1ccccc1O)c1c(O)c2ccccc2oc1=O		-16.9% (inactive)
COc1cc2c(cc1-c1ccncc1)NC(=O)C21CCN(C(C)=O)CC1		-24% [at 176 µM] (inactive)
C=CCN(CC=C)C(=O)Nc1ccc(OCC)cc1		4.53% (inactive)
COc1cc2c(cc1OC1CCCC1)NC(=O)C21CCN(c2nccs2)CC1		0.589% [at 176 µM] (inactive)
COc1ccc(CC(=O)N2CCN(CC(=O)NC(N)=O)CC2)cc1		-0.17% (inactive)
c1ccc2sc(SNC3CCCCC3)nc2c1	28.2 µM (active)	
Cc1ccc2c(n1)N(C)[C@H](CO)CCN(C1CCCC1)C2		18.6% [at 176 µM] (inactive)
COc1cccc(N2C(=O)NC(=O)/C(=C\c3ccc([N+](=O)[O-])s3)C2=O)c1	44.7 µM (active)	
COc1ccc(-c2cc3c(cc2OC)C2(CCN(C(C)=O)CC2)C(=O)N3)cc1OC		-20.9% [at 176 µM] (inactive)
Cn1nc(-c2cccs2)cc1[C@H]1CN2CC[C@H]1C[C@@H]2CNC(=O)Nc1ccccc1		26.6% [at 176 µM] (inactive)
O=c1c2ccccc2nc(/C=C/c2ccc(F)cc2)n1-c1ccccc1O		-4.15% (inactive)
CC(CNc1ccc([N+](=O)[O-])c2cnccc12)c1ccccc1 (stereo not given)		-17.5% (inactive)
CC(=O)NCC1=C(c2ccc3ccccc3c2)C[C@@H]2CC[C@H]1N2Cc1ccco1	28.2 µM (active)	
Cc1nn(Cc2ccccc2Cl)c(Cl)c1C(=O)OC(C(=O)NC(N)=O)C(C)C (stereo not given)		-14.7% (inactive)
COc1cc2c(cc1Oc1cccc(N(C)C)c1)NC(=O)C21CCN(CCC(C)C)CC1		-19.5% [at 176 µM] (inactive)
CC1CNCCN1c1ccc(Cl)cc1 (stereo not given)		-26.4% (inactive)

Structure (SMILES)	Potency	activity change, negative = inhibition
Cc1cc(C)cc(CN2CCC3(CCNCC3)C2)c1		51.5% (inactive)
COc1cc2c(cc1Oc1cccc(N(C)C)c1)NC(=O)C21CCN(c2cnccn2)CC1		-25.7% (inactive)
COc1ccc(/C=C\[N+](=O)[O-])c(OC)c1		-7.77% (inactive)
Cc1nc(-c2ccc(N(C)C)cc2)cc([C@H]2CN3CC[C@H]2C[C@@H]3CNC(=O)C2CCC2)n1		33.5% [at 176 µM] (inactive)
Cc1nc(C)c(C(=O)N2[C@H]3CC[C@@H]2c2cnc(-c4ccccc4)nc2C3)s1		46.2% (inactive)
CCC(=O)CC(c1ccc([N+](=O)[O-])cc1)c1c(O)c2ccccc2oc1=O (stereo not given)		42.5% (inactive)
COc1ccccc1-c1cc([C@H]2CN3CC[C@H]2C[C@@H]3CNCc2cccc(C#N)c2)n(C)n1		101% [at 176 µM] (inactive)
Cc1ncc2c(n1)C[C@@H]1CC[C@H]2N1S(=O)(=O)c1ccc(F)cc1		5.01% (inactive)
O=C(c1ccc2c(c1)CCO2)N1C[C@@H](c2ccc(F)cc2)[C@@H]2[C@H]1C1CCN2CC1		-0.3% (inactive)
COc1cc2c(cc1OCc1ccccc1)NC(=O)C21CCN(CCC(C)C)CC1		19% [at 176 µM] (inactive)
O=C1CC2CCN(Cc3cccnc3)CC2CCN1 (stereo not given)		6.21% [at 12.5 µM] (inactive)
CCC(=O)c1ccc(OCC(=O)N2CCN(CC(=O)Nc3ccc(C)cc3)CC2)cc1		-6.96% (inactive)
C#C[C@H]1CN2CC[C@H]1C[C@@H]2CNC(=O)C1CC1		32.6% [at 176 µM] (inactive)
O=c1c2ccccc2nc(/C=C/c2ccco2)n1-c1ccccc1O	35.5 µM (active)	
COC(=O)[C@@H]1[C@@H](CO)[C@@H]2Cn3c(ccc(Br)c3=O)[C@H]1N2C(=O)c1cnccn1		43.2% (inactive)
O=C(Cc1ccccc1)N1[C@H]2CC[C@@H]1c1cnc(-c3ccc(F)cc3)nc1C2		-12.1% (inactive)
C=CCN(C)C[C@H]1CN2CC[C@H]1C[C@@H]2CNC(=O)Nc1cccc(SC)c1		14.9% [at 176 µM] (inactive)
COC(=O)c1ccc(NC(=O)N2[C@H]3CC[C@@H]2c2cnc(-c4ccc(F)cc4)nc2C3)cc1		-11.1% (inactive)
O=C1NC(=O)N(c2ccccc2)C(=O)/C1=C/c1ccc([N+](=O)[O-])s1	39.8 µM (active)	
Cc1ccc(C(c2c(O)c3ccccc3oc2=O)c2c(O)c3ccccc3oc2=O)cc1	12.6 µM (active)	
CN(Cc1ccccc1)C[C@H]1CN2CC[C@H]1C[C@@H]2CNC(=O)Nc1ccsc1		-16.7% [at 176 µM] (inactive)
Cc1ccc(-n2c(/C=C/c3cccc(C(F)(F)F)c3)nc3ccccc3c2=O)cc1		4.27% (inactive)
O=C(NCc1ccccc1)[C@H]1CN2CCC1C[C@@H]2Cn1cc(-c2ccc(F)cc2)nn1 (stereo not given in full)		11.8% [at 176 µM] (inactive)
N#Cc1cccc(NC(=O)NC[C@H]2C[C@@H]3CCN2C[C@@H]3CN2CCN(c3ncccn3)CC2)c1		0.779% (inactive)

Structure (SMILES)	Potency	activity change, negative = inhibition
c1cncc(CNC2=NCCC2)c1		-16.5% (inactive)
O=C(Nc1ccccc1)[C@H]1CN2CCC1C[C@@H]2Cn1cc(CO)nn1 (stereo not given in full)		18% [at 176 µM] (inactive)
Cn1nc(-c2ccc(F)cc2)cc1[C@H]1CN2CC[C@H]1C[C@@H]2CNCc1ccccn1		99.3% [at 176 µM] (inactive)
COc1nc2c(cc1CNC(=O)C1C(C)(C)C1(C)C)C(=O)N(C1CCCC1)C2		3.42% (inactive)
CCOCCc1c(O)[nH]c(=S)[nH]c1=O	14.1 µM (active)	
c1cncc(CNCCc2c[nH]c3ccccc23)c1		-6.92% (inactive)
CCC(CC)c1cc([C@H]2CN3CC[C@H]2C[C@@H]3CNS(=O)(=O)Cc2ccccc2)nc(-c2ccncc2)n1		38.2% (inactive)
COc1ccccc1-c1ccc(N2CC3CC(C2)c2cccc(=O)n2C3)nn1 (stereo not given)		35.4% (inactive)
COc1cccc(Nc2cc3c(cn2)CN(C)CCN3C)c1		17.4% [at 176 µM] (inactive)
C=C(C)C1(CCCC)C(=O)NC(=S)NC1=O	44.7 µM (active)	
CN(C)C(=O)Oc1ccc2c(=O)c(-c3ccc(Br)cc3)c(C(F)(F)F)oc2c1		-27.7% (inactive)
CC(C)(C)c1nc(CN2CCC3(CC2)C(=O)Nc2ccccc23)no1		24.8% (inactive)
Cc1ncoc1C(=O)NCC1=C(c2cccc3ccccc23)C[C@@H]2CC[C@H]1N2Cc1ccco1		-20.5% (inactive)
C#C[C@H]1CN2CC[C@H]1C[C@@H]2COC(=O)Nc1cc(OC)cc(OC)c1	50.1 µM (active)	
COc1ccc(-c2cc([C@H]3CN4CC[C@H]3C[C@@H]4COC(=O)NC(C)C)nc(C)n2)cc1		-0.937% [at 176 µM] (inactive)
C=CCN1C(=O)NC(=O)/C(=C/c2ccc(OCC(=O)Nc3ccc(C)cc3)cc2)C1=O	39.8 µM (active)	
CC(C)C(=O)N1CCC2(CC1)NCc1ccccc1-n1ccnc12		14.6% (inactive)
Cc1cc(N2CCNC[C@@H]2C)ccc1N1CC[C@H](O)C1	44.7 µM (active)	
Cc1noc(C)c1CC(=O)N1[C@H]2CC[C@@H]1c1cnc(-c3ccccc3)nc1C2		21.1% (inactive)
O=[S+]1([O-])NC2(CCN(CC3CCOCC3)C2)COc2ccncc21 (stereo not given)		3.45% [at 6.33 µM] (inactive)
Cc1noc(C(C)N2CCN(C(=O)Cc3ccccc3)CC2)n1 (stereo not given)		0.871% (inactive)
Cc1cc(C)c2[nH]c(C(=O)N3CCC(C#N)(c4ccccc4)CC3)c(C)c2c1		3.76% (inactive)
